Among the data in PubChem BioAssay are cell count, outcome and z-score values, retold here.

Several values for one entry are separate records, joined by “and”; a condition that tells them apart may be missing. Identical values can stand only once. Activity calls are given as the source filed them.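 Rule for the calls, unless noted: active = mean z-score across replicates of 1.96 or higher in either the MELAS or the Rieske mutant cell line; inactive = the rest.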

The first experiment can be described thus: viability loss with induced miR-34 in A549 – imaging, A549 dox-inducible miR-34, nuclei and caspase counts, primary screen (AID 1347080). The settings on record: A549 miR-34 inducible, Hoechst nuclei count, 48 h; measured here: total cells with miR-34 induction; stronger effect = lower value.
`COc1cc(OC)c(OC)cc1C=O` registered a cell count of 9380.

In turn, `[N-]=[N+]=CC(=O)OCC(N)C(=O)O` (stereo not drawn) showed a cell count of 601.

`C[C@H](N)[C@H](O)c1ccc(O)c(O)c1`: the cell count is 9300 and 11200.

Take `CC[N+]1(C)CCCC(OC(=O)C(O)(c2ccccc2)c2ccccc2)C1` (stereo not drawn): the cell count was found to be 8700.

Take `CC1=NCCc2c1[nH]c1cc(O)ccc21`: the cell count was 8870.

`C[C@@H](N)[C@@H](O)c1ccccc1` had a cell count of 8010.

`ClC1C(Cl)C(Cl)C(Cl)C(Cl)C1Cl` (stereo not drawn): the cell count came out at 10400.

`O=C(O)CC[N+](=O)[O-]` showed a cell count of 10800.

Turning to `C=CCC1(C(C)CCC)C(=O)N=C(S)NC1=O` (stereo not drawn), the cell count was found to be 11400.

Turning to `CCCCCCCCCCCCCCCC[n+]1ccccc1`, the cell count was 1850 and 1610.

Regarding `OC1CCCCC1N1CCC(c2ccccc2)CC1` (stereo not drawn), the cell count is 10100 and 9780 and 10400.

For `COc1cc2c(cc1OC)C(C)NCC2` (stereo not drawn), the cell count was found to be 9140.

For `O=[N+]([O-])c1cc([As](=O)(O)O)ccc1O`, the cell count is 8580 and 11200.

As to `COc1ccc2c(c1O)-c1c(OC)c(OC)cc3c1[C@H](C2)N(C)CC3`, the cell count was 9380.

On to `COc1ccc2c(c1)[nH]c1c(C)nccc12`, for which the cell count was 4630 and 5110 and 4130.

As for `NC(N)=NOCC[C@H](N)C(=O)O`, the cell count was 9120 and 8920.

Molecule `CN1C2CCC1CC(OC(c1ccccc1)c1ccccc1N)C2` (stereo not drawn) yielded a cell count of 9770.

For the molecule `O=C1C=CC(=O)c2c(O)cccc21`, the cell count amounted to 2420.

`CCOP(=S)(OCC)Oc1nc(Cl)c(Cl)cc1Cl`: the cell count was found to be 8030.

`NCCc1c[nH]c2ccccc12`: the cell count was 9290.

Take `CN[C@@H](C)[C@@H](O)c1ccccc1`: the cell count came to 11300.

`COc1ccc2c3c([nH]c2c1)C(C)=NCC3` came in with a cell count of 8720.

Take `CN1CCc2cc3c(cc2C1O)OCO3` (stereo not drawn): the cell count is 11700.

Regarding `CNC(C)C(O)c1ccccc1` (stereo not drawn), the cell count turned out to be 10800.

The molecule `CN(C)[C@@H]1C(=O)C(C(N)=O)=C(O)[C@@]2(O)C(=O)C3=C(O)c4c(O)ccc(Cl)c4[C@@](C)(O)[C@H]3C[C@@H]12` returned a cell count of 9350.

Molecule `CC1=C(O)C(=O)C=C2C1=CC=C1[C@@]2(C)CC[C@@]2(C)[C@@H]3C[C@](C)(C(=O)O)CC[C@]3(C)CC[C@]12C` showed a cell count of 948.

The experiment is the same for the next values; noted with them: A549 miR-34 inducible, Hoechst nuclei count, 48 h; measured here: total cells without miR-34 induction.
Consider `COc1cc(OC)c(OC)cc1C=O`, for which the cell count turned out to be 10100.

As for `[N-]=[N+]=CC(=O)OCC(N)C(=O)O` (stereo not drawn), the cell count amounted to 722.

As for `C[C@H](N)[C@H](O)c1ccc(O)c(O)c1`, the cell count was 10200 and 12900.

On to `CC[N+]1(C)CCCC(OC(=O)C(O)(c2ccccc2)c2ccccc2)C1` (stereo not drawn), for which the cell count worked out at 9020.

`CC1=NCCc2c1[nH]c1cc(O)ccc21`: the cell count worked out at 10500.

For `C[C@@H](N)[C@@H](O)c1ccccc1`, the cell count stood at 9410.

Regarding `ClC1C(Cl)C(Cl)C(Cl)C(Cl)C1Cl` (stereo not drawn), the cell count was 11900.

In turn, `O=C(O)CC[N+](=O)[O-]` returned a cell count of 10200.

`C=CCC1(C(C)CCC)C(=O)N=C(S)NC1=O` (stereo not drawn) displayed a cell count of 12400.

As for `CCCCCCCCCCCCCCCC[n+]1ccccc1`, the cell count is 2130 and 2090.

With `OC1CCCCC1N1CCC(c2ccccc2)CC1` (stereo not drawn), the cell count is 10200 and 9480 and 12300.

On to `COc1cc2c(cc1OC)C(C)NCC2` (stereo not drawn), for which the cell count is 11000.

`O=[N+]([O-])c1cc([As](=O)(O)O)ccc1O`: the cell count was 9240 and 11900.

The molecule `COc1ccc2c(c1O)-c1c(OC)c(OC)cc3c1[C@H](C2)N(C)CC3` gave a cell count of 10900.

As to `COc1ccc2c(c1)[nH]c1c(C)nccc12`, the cell count is 5480 and 5630 and 4470.

Regarding `NC(N)=NOCC[C@H](N)C(=O)O`, the cell count was 8990 and 10800.

As for `CN1C2CCC1CC(OC(c1ccccc1)c1ccccc1N)C2` (stereo not drawn), the cell count is 9760.

As for `O=C1C=CC(=O)c2c(O)cccc21`, the cell count was found to be 2440.

The molecule `CCOP(=S)(OCC)Oc1nc(Cl)c(Cl)cc1Cl` showed a cell count of 9060.

Consider `NCCc1c[nH]c2ccccc12`, for which the cell count is 9110.

Consider `CN[C@@H](C)[C@@H](O)c1ccccc1`, for which the cell count was 12500.

On to `COc1ccc2c3c([nH]c2c1)C(C)=NCC3`, for which the cell count was 9180.

Turning to `CN1CCc2cc3c(cc2C1O)OCO3` (stereo not drawn), the cell count turned out to be 12700.

In the case of `CNC(C)C(O)c1ccccc1` (stereo not drawn), the cell count worked out at 12100.

The molecule `CN(C)[C@@H]1C(=O)C(C(N)=O)=C(O)[C@@]2(O)C(=O)C3=C(O)c4c(O)ccc(Cl)c4[C@@](C)(O)[C@H]3C[C@@H]12` registered a cell count of 10100.

`CC1=C(O)C(=O)C=C2C1=CC=C1[C@@]2(C)CC[C@@]2(C)[C@@H]3C[C@](C)(C(=O)O)CC[C@]3(C)CC[C@]12C` registered a cell count of 1040.

The nature of the next experiment: blockers of cellular phospholipid synthesis – cell-based, LOPAC library, screen 4, primary screen (AID 1347384; call rule not given here). The settings on record: animal cells, phospholipid biosynthesis inhibition screen; at 10 µM.
On to `O=C(O)CC[N+](=O)[O-]`, for which the molecule was called inactive.

With `OC1CCCCC1N1CCC(c2ccccc2)CC1` (stereo not drawn), the call was inactive.

For `NC(N)=NOCC[C@H](N)C(=O)O`, the molecule was classed as inactive.

Consider `CN1C2CCC1CC(OC(c1ccccc1)c1ccccc1N)C2` (stereo not drawn), for which the call was inactive.

`NCCc1c[nH]c2ccccc12`: the outcome was inactive.

A further experiment in a line: MELAS cybrid and Rieske KO viability enhancers – cell-based, MELAS cybrids, Rieske KO mouse fibroblasts, CellTiter-Glo, primary screen (AID 1508586).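 Note: z relative to plate mean and SD of compound and empty wells.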 The conditions noted are these: MELAS cybrid survival, low glucose, CellTiter-Glo 48 h; stronger effect = higher value. Background: In ATP-based viability assays light output follows the ATP content of the culture.
Turning to `COc1cc(OC)c(OC)cc1C=O`, the z-score is -0.272 (inactive).

Take `C[C@H](N)[C@H](O)c1ccc(O)c(O)c1`: the z-score was -0.729 (inactive).

Regarding `CC[N+]1(C)CCCC(OC(=O)C(O)(c2ccccc2)c2ccccc2)C1` (stereo not drawn), the z-score is -0.637 (inactive).

Regarding `C[C@@H](N)[C@@H](O)c1ccccc1`, the z-score was -0.426 (inactive).

On to `CCCCCCCCCCCCCCCC[n+]1ccccc1`, for which the z-score is -0.367 (inactive).

For the molecule `CC[C@@H]1C(=O)OC[C@@H]1Cc1cncn1C`, the z-score is 0.213 (inactive).

For the molecule `COc1ccc2c(c1)[nH]c1c(C)nccc12`, the z-score is 0.384 (inactive).

In the case of `CN(C)[C@@H]1C(=O)C(C(N)=O)=C(O)[C@@]2(O)C(=O)C3=C(O)c4c(O)ccc(Cl)c4[C@@](C)(O)[C@H]3C[C@@H]12`, the z-score is -3.64 (inactive).

Staying with this experiment, now noted: Rieske KO mouse fibroblast survival, low glucose, CellTiter-Glo 72 h.
On to `COc1cc(OC)c(OC)cc1C=O`, for which the z-score came to 0.673.

Take `C[C@H](N)[C@H](O)c1ccc(O)c(O)c1`: the z-score was -1.14.

In the case of `CC[N+]1(C)CCCC(OC(=O)C(O)(c2ccccc2)c2ccccc2)C1` (stereo not drawn), the z-score is -0.323.

On to `C[C@@H](N)[C@@H](O)c1ccccc1`, for which the z-score was -0.509.

Regarding `CCCCCCCCCCCCCCCC[n+]1ccccc1`, the z-score was -0.303.

With `CC[C@@H]1C(=O)OC[C@@H]1Cc1cncn1C`, the z-score was -0.117.

Consider `COc1ccc2c(c1)[nH]c1c(C)nccc12`, for which the z-score is 1.34.

In the case of `CN(C)[C@@H]1C(=O)C(C(N)=O)=C(O)[C@@]2(O)C(=O)C3=C(O)c4c(O)ccc(Cl)c4[C@@](C)(O)[C@H]3C[C@@H]12`, the z-score is -1.98.
